PubChem BioAssay (NCATS)
Records with an inconclusive call do not appear. The source made the active and inactive calls. Calls follow the shape of the dose curve; as a rule, active = well fitted inhibition curve with a large enough effect; inconclusive = small, poorly fitted or top-dose-only effect; inactive = flat fitted curve, though single readings scatter.

Key:
Assay in all cases: qHTS profiling for inhibitors of Plasmodium falciparum proliferation (AID 504749); also: nearly all actives have a fitted effect of over 60% in size
Conditions in all cases: P. falciparum in erythrocytes, SYBR Green DNA, 72 h; series mostly up to 28.7 µM
3D7 = tested on: 3D7
In short: (§1)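 Each compound contacts P. falciparum-infected red blood cells for 72 h at 37 C; lysis buffer (Tris, EDTA, saponin, Triton X, SYBR Green I) is added and fluorescence measured next morning; values normalized to controls.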

CP215 = tested on: CP215
In short: as §1

CP217 = tested on: CP217
In short: as §1

CP250 = tested on: CP250
In short: as §1

CP256 = tested on: CP256
In short: as §1

CP260 = tested on: CP260
In short: as §1

CP286 = tested on: CP286
In short: as §1

CP291 = tested on: CP291
In short: as §1

CP315 = tested on: CP315
In short: as §1

CP335 = tested on: CP335
In short: as §1

DIV14 = tested on: DIV14
In short: as §1

DIV17 = tested on: DIV17
In short: as §1

Dd2 = tested on: Dd2
In short: as §1

FAB9 = tested on: FAB9
In short: as §1

GB4 = tested on: GB4
In short: as §1

JCK = tested on: JCK
In short: as §1

N140 = tested on: N140
In short: as §1

PC15 = tested on: PC15
In short: as §1

SC27B = tested on: SC27B
In short: as §1

TAB165 = tested on: TAB165
In short: as §1

Measured: Potency

C[C@]12CC[C@H]3c4ccc(O)cc4CC[C@@H]3[C@H]1CC[C@@H]2OP(=O)(O)O
inactive: all assays above

N[C@@H](Cc1ccccc1)C(=O)O
inactive: all assays above

CC1(C)[C@@H]2CC[C@]1(C)[C@@H](OC(=O)CSC#N)C2
inactive: all assays above
